SMILES strings stand for the structures. Active and inactive are the calls of the source.

In one experiment the target is Albumin (Bos taurus) (UniProt P02769). In words: compounds binding labelled BSA control protein – biochemical, small-molecule microarray, Alexa647 label, 635/667 nm fluorescence, artefact control for SMM control protein annotation, profiling panel (AID 1118).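 Also: score merges 667 nm emission intensity and signal-to-noise per printed compound spot.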 Conditions: BSA-A647 binding, fluorescence 635 nm, higher = more signal.
Chain of Albumin (Bos taurus) (P02769 whole entry, looked up): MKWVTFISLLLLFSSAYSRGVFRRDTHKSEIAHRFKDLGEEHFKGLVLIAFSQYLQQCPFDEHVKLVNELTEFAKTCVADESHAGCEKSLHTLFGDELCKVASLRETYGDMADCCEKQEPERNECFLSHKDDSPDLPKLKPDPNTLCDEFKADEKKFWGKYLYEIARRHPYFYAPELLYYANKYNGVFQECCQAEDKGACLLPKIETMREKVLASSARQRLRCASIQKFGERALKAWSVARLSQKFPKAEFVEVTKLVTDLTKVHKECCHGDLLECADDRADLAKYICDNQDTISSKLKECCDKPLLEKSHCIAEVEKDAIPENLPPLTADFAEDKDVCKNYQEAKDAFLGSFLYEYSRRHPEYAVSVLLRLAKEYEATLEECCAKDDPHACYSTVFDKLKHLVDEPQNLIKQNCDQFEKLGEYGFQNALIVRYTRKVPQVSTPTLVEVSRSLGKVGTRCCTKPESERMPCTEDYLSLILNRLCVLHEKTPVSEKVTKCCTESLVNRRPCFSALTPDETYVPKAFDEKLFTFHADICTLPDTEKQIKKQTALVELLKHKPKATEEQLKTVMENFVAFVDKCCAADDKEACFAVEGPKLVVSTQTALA
A short description of experiment [1]: probe aXIP binding to arrayed compounds – biochemical, NeuroSMM set, 635/667 nm fluorescence, primary screen (AID 1119).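 Also: probe is the protein aXip251-270 applied at 1 µg/mL to compound-printed slides; binding of probe to printed compounds measured as 667 nm fluorescence plus signal to noise.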 Conditions: small-molecule microarray, higher = more signal, called active from +8 up or from −8 down.
Experiment [2] can be described thus: probe aNOTCH3 binding on compound microarray – biochemical, small-molecule microarray, 635/667 nm fluorescence, primary screen (AID 1120).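 Also: probe is a biotin-tagged antibody raised against NOTCH3 rather than NOTCH3 protein; score merges spot fluorescence near 667 nm with spot signal to noise.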 Conditions: higher = more signal.
Experiment [3] in a line: probe aNOTCH2 binding on compound microarray – biochemical, small-molecule microarray, 635/667 nm fluorescence, primary screen (AID 1121).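 Also: score merges feature fluorescence read at 667 nm with its signal to noise.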 Conditions: higher = more signal.
Experiment [4] concerns the target Carbonic anhydrase 2 (Homo sapiens) (UniProt P00918). In words: compounds binding carbonic anhydrase 2 – biochemical, small-molecule microarray, Alexa647-labelled CAII, profiling panel (AID 1122). The following applies: CAII-A647 binding fluorescence, higher = more signal.
A short description of experiment [5]: COS7 lysate on small-molecule microarray, probe aHis, 635 nm (AID 1123).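 Also: z-score combines 667nm fluorescence intensity with signal-to-noise per printed compound spot.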 The following applies: COS7 cell lysate, fluorescence, higher = more signal.
Experiment [6] in a line: probe aLAP1 signal on lysate-treated microarray – cell lysate, small-molecule microarray, COS7 lysate, primary screen (AID 1124).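 Also: lysate comes from COS7 cells expressing LAP1 and is applied at 0.3 µg/mL; score merges spot fluorescence near 667 nm with signal-to-noise over triplicate slides.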 Conditions: probe aLAP1, fluorescence, higher = more signal.
The next experiment has as its system Sam68 (KHDRBS1). Description: compounds binding KHDRBS1 protein – biochemical, small-molecule microarray, 635 nm fluorescence, primary screen (AID 1125).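 Also: score merges 667 nm channel intensity with signal to noise over triplicate slides.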 The following applies: higher = more signal.
The subject of experiment [7] is Chordin-like protein 2 (CHRDL2). In words: compounds binding chordin-like 2 – biochemical, small-molecule microarray, 635 nm fluorescence, primary screen (AID 1126).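 Also: printed compound slides probed with Chrdl2 protein at 4 µg/mL for 1 h at 4 C; score merges 667 nm emission intensity with signal to noise over three replicate slides.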 Conditions: fluorescence 635 nm, higher = more signal.
The target in experiment [8] is Concanavalin-A (Canavalia ensiformis) (UniProt P02866). In words: compounds binding concanavalin A lectin – biochemical, small-molecule microarray, Alexa647 label, 635 nm, artefact control for SMM control protein annotation, primary screen (AID 1127).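 Also: z combines 667 nm emission intensity with signal-to-noise across three replicate slides.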 Conditions: ConA-A647 binding fluorescence, higher = more signal.
Chain of Concanavalin-A (Canavalia ensiformis) (P02866 whole entry, looked up): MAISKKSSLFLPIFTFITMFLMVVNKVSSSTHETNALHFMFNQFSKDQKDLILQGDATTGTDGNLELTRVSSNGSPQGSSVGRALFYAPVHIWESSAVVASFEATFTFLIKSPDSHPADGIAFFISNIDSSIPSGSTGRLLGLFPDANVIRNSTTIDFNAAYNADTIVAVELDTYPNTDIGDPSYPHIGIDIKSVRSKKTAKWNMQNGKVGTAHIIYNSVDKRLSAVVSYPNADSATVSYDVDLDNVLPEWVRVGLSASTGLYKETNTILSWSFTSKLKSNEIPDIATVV

On to `Cc1ccc(S[C@]2(C(=O)NC(C)C)CC(=O)N(Cc3ccccc3)[C@@H]2c2ccc(CO)cc2)cc1`, for which the composite z-score with Albumin (Bos taurus) is 0.161; in experiment [2] it was -0.333; in experiment [3] it was -0.0451; in experiment [4], 0.445; in experiment [5] it was -0.0367; in [6], -0.915. For the same compound, the results for the composite z-score (in the experiment on Sam68 (KHDRBS1); in experiment [7]; in experiment [8]) were -0.76, -1.31 and -1.06, respectively. Besides, the composite Z-score in [1] is 0.339 (inactive).
Regarding `Cc1ccc(S[C@]2(C(=O)NCC(C)C)CC(=O)N(C(C)C)[C@@H]2c2ccc(CO)cc2I)cc1`, the composite z-score in the experiment with Albumin (Bos taurus) is -0.0268; in experiment [2] it was -0.019; in experiment [3], -0.057; in [4] it was 0.56; in experiment [5] it was 1.07; in [6], 0.801. For the same compound, the composite z-score with Sam68 (KHDRBS1) was -0.236; in experiment [7] it was -0.802; in [8], -1.16. Besides, in experiment [1], the composite Z-score is 0.849 (inactive).
Regarding `COC(=O)C1(CC(C)C)C=C2C(=C(C)C(=O)C2C)CN1` (stereo not given), the composite z-score was -0.293 with Albumin (Bos taurus); 0.786 in [2]; 0.175 in experiment [3]; 0.754 in experiment [4]; 1.63 in experiment [5]; 0.311 in [6]. The composite z-score in the experiment on Sam68 (KHDRBS1) was -0.0177; in experiment [7], 0.0633; in experiment [8], -0.667. In addition, the composite Z-score in experiment [1] was 1.64 (inactive).
As for `CC1C2C(CCCO)=CC(C3C(=O)N(C)C(=O)C23)N1Cc1cccc(OC(F)(F)F)c1` (stereo not given), the composite z-score is 1 with Albumin (Bos taurus); 0.126 in [2]; 0.0083 in experiment [3]; 0.854 in [4]; 2.43 in experiment [5]; 0.267 in [6]. Moreover, the composite z-score is 1.29 in the experiment with Sam68 (KHDRBS1), -0.262 in experiment [7] and 0.96 in [8]. Moreover, the composite Z-score in [1] is -0.0186 (inactive).
Take `Cc1c(NC(=O)/C(C#N)=C/C=C/c2ccc([N+](=O)[O-])cc2)c(=O)n(-c2ccccc2)n1C`: the composite z-score with Albumin (Bos taurus) was found to be 0.974; in [2], 0.144; in experiment [3] it was 0.0966; in experiment [4], 0.584; in [5] it was 2.23; in experiment [6], 0.82. Further, the figures for the composite z-score (with Sam68 (KHDRBS1); in [7]; in experiment [8]) were 1.3, 0.0495 and 1.04, respectively. For the same compound, in experiment [1], the composite Z-score was 0.947 (inactive).
For `O=C1C2C=CC(C(O)C3CCCCC3)N(Nc3ccccc3F)C2C(=O)N1c1ccccc1` (stereo not given), the composite z-score was 0.97 with Albumin (Bos taurus); 0.457 in [2]; 0.252 in experiment [3]; 0.244 in [4]; 2.71 in [5]; 1 in [6]. Besides, the composite z-score in the experiment on Sam68 (KHDRBS1) is 1.31; in experiment [7] it was 0.426; in experiment [8], 1.2. Further, the composite Z-score in experiment [1] was 0.485 (inactive).
Consider `COc1cc2c(cc1O)C(C)N(Cc1sc3ccccc3c1Cl)CC2` (stereo not given), for which the composite z-score in the experiment with Albumin (Bos taurus) was 1.01; in [2], -0.014; in [3], -0.0158; in experiment [4], 0.937; in [5], 0.477; in experiment [6], -0.181. Besides, the results for the composite z-score (with Sam68 (KHDRBS1); in experiment [7]; in [8]) were -1.44, -1.9 and -1.53, respectively. Besides, the composite Z-score in [1] was -0.768 (inactive).
In the case of `C[C@]1(C(=O)NCC(F)(F)F)c2ccccc2C(=O)N(Cc2cc(C(F)(F)F)cc(C(F)(F)F)c2)[C@H]1c1ccc(CO)cc1`, the composite z-score with Albumin (Bos taurus) is 0.154; in experiment [2] it was -0.154; in experiment [3], -0.0226; in experiment [4], 0.306; in [5], 1.11; in [6] it was 0.108. Also, the composite z-score is 0.1 in the experiment on Sam68 (KHDRBS1), -0.404 in experiment [7] and -0.522 in [8]. For the same compound, in [1], the composite Z-score is 0.196 (inactive).
In the case of `C=CCOC(=O)[C@@H]1[C@H]2C(=O)O[C@H](c3ccccc3)[C@H](c3ccccc3)N2[C@H](c2ccc(OCCOC(=O)[C@H]3C[C@H]4C(=O)N[C@@H](CCCCN(C)C)C(=O)N4[C@H]3c3cccc(OCCO)c3)cc2)[C@@]12C(=O)Nc1ccccc12`, the composite z-score with Albumin (Bos taurus) is 0.172; in experiment [2], -0.2; in experiment [3], 0.0018; in [4] it was 0.656; in experiment [5] it was 0.668; in [6], 0.781. The composite z-score amounted to 0.846 with Sam68 (KHDRBS1), 0.0523 in experiment [7] and 0.682 in experiment [8]. In addition, in experiment [1], the composite Z-score is 0.597 (inactive).
On to `O=C(NCC(F)(F)F)[C@@H]1c2ccccc2C(=O)N(Cc2cc(C(F)(F)F)cc(C(F)(F)F)c2)[C@H]1c1ccc(CO)cc1`, for which the composite z-score with Albumin (Bos taurus) is 0.195; in experiment [2] it was -0.154; in experiment [3], -0.0984; in experiment [4], 0.207; in [5] it was 0.729; in [6] it was 0.158. The figures for the composite z-score (in the experiment with Sam68 (KHDRBS1); in [7]; in experiment [8]) were 0.178, 0.0632 and 0.209, respectively. Further, the composite Z-score in [1] is -0.368 (inactive).
As for `C=C(C(=O)CC[C@@H](OC(=O)c1cccnc1)c1cccc(OCCO)c1)C(C)C`, the composite z-score with Albumin (Bos taurus) is -0.176; in experiment [2], 0.0286; in experiment [3], -0.141; in experiment [4], 0.14; in experiment [5] it was -0.588; in experiment [6] it was 1.3. Also, the values for the composite z-score (in the experiment with Sam68 (KHDRBS1); in experiment [7]; in [8]) were -0.588, -0.114 and 0.297, respectively. Besides, in [1], the composite Z-score was 0.437 (inactive).
In the case of `O=C1O[C@H](c2ccccc2)[C@H](c2ccccc2)N2[C@H]1[C@@H](C(=O)N1CCCCCCC1)[C@]1(C(=O)Nc3ccc(C#CCCO)cc31)[C@H]2c1ccc(O)cc1`, the composite z-score with Albumin (Bos taurus) was 0.777; in experiment [2] it was 2.27; in [3] it was 1.18; in experiment [4] it was 0.91; in [5], 4.64; in [6], 1.53. Besides, the composite z-score with Sam68 (KHDRBS1) is 1.35; in experiment [7] it was 1.68; in [8], 1.17. In experiment [1], the composite Z-score was 9.39 (active).
With `CCCN1C(=O)[C@@]2(c3ccc([N+](=O)[O-])cc3)CC(=O)N(C3CCCCC3)[C@@H]2c2ccc(CO)cc21`, the composite z-score with Albumin (Bos taurus) is -0.328; in [2], -0.15; in experiment [3] it was -0.112; in [4], -0.139; in [5], 0.361; in experiment [6], -0.435. Also, the figures for the composite z-score (in the experiment on Sam68 (KHDRBS1); in [7]; in [8]) were 0.268, 0.649 and 0.31, respectively. Moreover, the composite Z-score in [1] is 2.02 (inactive).
`O=C1NC(=O)C2C1C=CC(C(O)C(O)CO)N2Nc1ccccn1` (stereo not given): the composite z-score is 0.319 with Albumin (Bos taurus); 0.0026 in [2]; -0.207 in [3]; 0.315 in [4]; 0.344 in [5]; 0.635 in experiment [6]. Further, the composite z-score with Sam68 (KHDRBS1) came to 0.523; in experiment [7] it was 0.105; in [8] it was 0.932. In experiment [1], the composite Z-score is 0.035 (inactive).

These data come from PubChem BioAssay.
